# In PubChem BioAssay (Tox21):
# Results filed as inconclusive are left out. Where a call stands in place of a potency, no number is given. The source made the active and inactive calls. Calls follow the shape of the dose curve; as a rule, active = well fitted inhibition curve with a large enough effect in the signal ratio in the repeat runs (not every such curve was filed as active); inconclusive = weak or mixed curves, or effect the other way; inactive = flat fitted curve, though single readings scatter; the % refers to the signal ratio.
# Test: cAMP Responsive Elements (CRE) small molecule antagonists, cell-based qHTS assay (AID 1963591)
# Conditions: CRE-bla HEK293T, beta-lactamase FRET ratio; series mostly up to 92.4 µM; activity change, negative = inhibition: at the top concentration
# From the text: U.S. Tox21 Program National Center for Advancing Translational Sciences [NCATS] Division of Preclinical Innovation [DPI] U.S. Environmental Protection Agency [EPA] National Institutes of Environmental Health Sciences [NIEHS] National Toxicology Program [NTP] U.S. Food and Drug Administration [FDA] Tox21 Assay Overview: CREB (cyclic-AMP Responsive Element Binding Protein) is a cellular transcription factor. It binds to certain DNA sequences called cAMP Responsive Elements (CRE) and regulates the transcription of the genes. […] This cell line can be used to find agonists/antagonists of the cyclic AMP signaling pathway. The activation of the report gene under culture conditions can be detected by fluorescence intensity. This cell line has been used to screen the Tox21 10K compound library to […].
# Tox21 Assay Protocol Summary: CRE-bla Hek 293T cells were suspended in assay medium (DMEM containing 10% dialyzed FBS, 0.1 mM NEAA, 1 mM sodium pyruvate and 25 mM HEPES) and dispensed at 2,000 cells/4 uL /well into 1536-well black wall/clear bottom plates using a Multidrop Combi (ThermoFisher Scientific, Waltham, MA) dispenser. After the assay plates were incubated at 37 C/5% CO2 for 18 hrs, 23 nL of compounds dissolved in DMSO, positive controls or DMSO only was transferred to the assay plate by a pintool workstation (Kalypsys, San Diego, CA), followed by addition of 1 […] uL of 1.25uM NKH477 (0.25 uM as final concentration) in assay medium using a Flying Reagent Dispenser (Aurora Discovery, San Diego, CA). The plates were incubated at 37 C and 5% CO2 for 3 hrs. Then 1 uL of LiveBLAzer B/G FRET substrate (Invitrogen, Carlsbad, CA) was added to each well using Bioraptr Flying Reagent Dispenser (FRD, Aurora Discovery, San Diego, CA). The plates were incubated at room temperature for 2 h.
SMILES,Potency,"activity change, negative = inhibition"
CC(C)=C[C@@H]1[C@@H](C(=O)OCc2coc(Cc3ccccc3)c2)C1(C)C,inactive,–
Nc1ccccc1C(=O)O,inactive,–
C[C@@H]1CN(C2CCC(C#N)(c3ccc(F)cc3)CC2)CC[C@]1(C(=O)O)c1ccccc1 (stereo not given in full),–,-1.86% [at 42.4 µM] (inactive)
N#CCBr,–,-13.3% (inactive)
Clc1cccc(Cl)c1Cl,inactive,–
N#CCc1ccccc1,–,0.938% (inactive)
CC(C)C1(C)N=C(c2ncccc2C(=O)O)NC1=O (stereo not given),–,-3.08% (inactive)
N#CS,inactive,–
COP(=S)(OC)Oc1ccc(Sc2ccc(OP(=S)(OC)OC)cc2)cc1,inactive,–
Oc1c(Br)cc(Br)cc1Br,inactive,–
O=NN1CCCCCCC1,inactive,–
O=C(O)C(Cl)(Cl)Cl,inactive,–
CC(C)Oc1cc(-n2nc(C(C)(C)C)oc2=O)c(Cl)cc1Cl,inactive,–
CCCC[N+]1(C)CCCC1,inactive,–
Nc1ccccc1,inactive,–
COC(=O)c1sccc1S(=O)(=O)NC(=O)Nc1nc(C)nc(OC)n1,inactive,–
C=CC=O,–,-1.73% (inactive)
OC(Cc1ccccc1Cl)(Cn1cncn1)C1(Cl)CC1 (stereo not given),–,4.46% (inactive)
c1ccc(-c2ccccc2)cc1,inactive,–
CCNc1nc(Cl)nc(NCC)n1,inactive,–

SMILES,Potency,"activity change, negative = inhibition"
ClCc1cccnc1,inactive,–
C=CCc1ccccc1O,–,-3.83% (inactive)
c1ccc(-c2cccc(-c3ccccc3)c2)cc1,inactive,–
CC(=O)C=C(C)C,inactive,–
CCC/C=N/O,inactive,–
CCCCOCC1CO1 (stereo not given),–,2.67% (inactive)
CCCCOP(=O)(CCCC)OCCCC,–,-7.23% (inactive)
O=[N+]([O-])c1ccc(CBr)cc1,–,2.11% (inactive)
CC(=O)CCC(C)=O,–,1.22% (inactive)
NNC(=O)c1ccccc1,–,3.03% (inactive)
CNC(=O)Oc1cccc2c1OC(C)(C)O2,inactive,–
COc1ccc(N)cc1N,–,-0.709% [at 42.4 µM] (inactive)
NC(=O)CF,–,-7.6% (inactive)
O=P1(NCCCl)OCCCN1CCCl (stereo not given),inactive,–
O=C(O)C(F)(F)C(F)(F)C(F)(F)C(F)(F)C(F)(F)C(F)(F)C(F)(F)F,inactive,–
CC(C)(OOC(C)(C)c1ccccc1)c1ccccc1,inactive,–
C#CCOC(C(=O)OCCN(C)C)(c1ccccc1)c1ccccc1,–,1.21% [at 42.4 µM] (inactive)
N[C@@H](Cc1ccc(N(CCCl)CCCl)cc1)C(=O)O,–,4.58% [at 42.4 µM] (inactive)
N#Cc1cccnc1,inactive,–
O=S(=O)(O)C(F)(F)C(F)(F)C(F)(F)C(F)(F)C(F)(F)C(F)(F)F,–,5.37% (inactive)
